Experimental data reported in PubChem BioAssay (NCI).
About 79,000 compounds went through this panel and 15% of them were active in at least one assay; those are over-represented in the sample as a whole. The source made the active and inactive calls. No stated cut-off is given here; in the data, active means growth inhibition above about 70%; inactive means the rest.

Assays:
[1] = NCI Yeast Anticancer Drug Screen. Data for the mlh1 strain (AID 171);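 further: 0% = growth of vehicle-treated control cultures of the same strain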; details: S. cerevisiae mlh1 strain growth inhibition, active compounds read high
Summary of the method: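 Inhibition values reflect reduced yeast growth in the presence of compound, referenced to vehicle controls, using a strain chosen for its alteration in DNA repair or cell cycle control.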

[2] = NCI Yeast Anticancer Drug Screen. Data for the sgs1 strain (AID 173);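 further: 0% = growth of vehicle-only control cultures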; details: S. cerevisiae sgs1 mutant, active compounds read high
Summary of the method: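 Vehicle-treated cultures served as reference for growth inhibition of a yeast strain altered in DNA damage repair or cell cycle control after compound exposure.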

[3] = NCI Yeast Anticancer Drug Screen. Data for the mlh1 rad18 strain (AID 175); details: S. cerevisiae mlh1 rad18 strain growth inhibition, active compounds read high
Summary of the method: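 Inhibition values reflect reduced growth of mutant yeast versus vehicle-treated controls following compound exposure; the mutations affect DNA damage repair.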

[4] = NCI Yeast Anticancer Drug Screen. Data for the rad18 strain (AID 177); details: S. cerevisiae rad18 mutant growth inhibition, active compounds read high
Summary of the method: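 Steps: expose repair-mutant yeast to compound; measure growth; express as inhibition relative to vehicle control.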

[5] = NCI Yeast Anticancer Drug Screen. Data for the wt1 strain (AID 149);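 further: 0% = growth of vehicle-treated wt1 cultures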; details: S. cerevisiae wt1 strain (SPY 50644) growth inhibition, active compounds read high
Summary of the method: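 Growth inhibition read against vehicle controls after compound exposure of the wt1 yeast strain.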

[6] = NCI Yeast Anticancer Drug Screen. Data for the rad50EPP+ strain (AID 151);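 further: 0% = growth of vehicle-treated control cultures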; details: S. cerevisiae rad50 mutant strain, active compounds read high
Summary of the method: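 Genetically defined yeast (rad50EPP+, DNA damage repair alteration) is grown with compound, and inhibition of growth is expressed relative to vehicle-treated controls.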

[7] = NCI Yeast Anticancer Drug Screen. Data for the mgt1 strain (AID 153); details: S. cerevisiae mgt1 mutant growth inhibition, active compounds read high
Summary of the method: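 In the mgt1 strain, test compounds were added and growth inhibition was determined relative to vehicle-treated controls.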

[8] = NCI Yeast Anticancer Drug Screen. Data for the rad50 strain (AID 155);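 further: 0% = growth of vehicle-only cultures of the same strain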; details: S. cerevisiae rad50 strain growth inhibition, active compounds read high
Summary of the method: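 Readout: growth inhibition relative to vehicle-treated cultures. Compound exposure was carried out in a genetically defined yeast strain deficient in DNA damage repair.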

[9] = NCI Yeast Anticancer Drug Screen. Data for the mec2-1 strain (AID 157); details: S. cerevisiae mec2-1 strain, active compounds read high
Summary of the method: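 Each compound was tested on mec2-1 yeast, a strain altered in DNA damage repair or cell cycle control. Growth inhibition is reported relative to vehicle.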

[10] = NCI Yeast Anticancer Drug Screen. Data for the rad14 strain (AID 159);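 further: 0% = growth of vehicle-treated control cultures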; details: S. cerevisiae rad14 strain growth inhibition, active compounds read high
Summary of the method: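 Growth inhibition vs vehicle controls; genetically altered yeast strain (DNA damage repair defect) treated with test compounds.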

[11] = NCI Yeast Anticancer Drug Screen. Data for the sgs1 mgt1 strain (AID 161);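 further: 0% = growth of cultures given vehicle only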; details: S. cerevisiae sgs1 mgt1 strain, active compounds read high
Summary of the method: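 Read-out: growth inhibition vs vehicle controls. Cells: mutant yeast strain deficient in DNA damage repair.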

[12] = NCI Yeast Anticancer Drug Screen. Data for the CLN2oe strain (AID 163);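 further: 0% = growth of vehicle-only control cultures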; details: S. cerevisiae CLN2oe strain, active compounds read high
Summary of the method: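 First, the altered yeast strain was treated with each compound; second, its growth was measured; finally, inhibition was derived by comparison with vehicle controls.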

[13] = NCI Yeast Anticancer Drug Screen. Data for the cln2 rad14 strain (AID 165);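 further: 0% = growth equal to vehicle treated cultures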; details: S. cerevisiae cln2 rad14 strain, active compounds read high
Summary of the method: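 Test compounds were added to cln2 rad14 yeast cultures; inhibition of growth was then determined by comparison with vehicle treatment.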

[14] = NCI Yeast Anticancer Drug Screen. Data for the bub3 strain (AID 167); details: S. cerevisiae bub3 mutant strain, active compounds read high
Summary of the method: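 Readout: yeast growth inhibition, expressed relative to vehicle-only wells. The test organism is a mutant strain from a panel with lesions in DNA repair or checkpoint genes.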

[15] = at 5.0 µM (retest, dose inferred, filed as 0.5)
[16] = at 50.0 µM (retest, dose inferred, filed as 5.0)

Measured: growth inhibition

O=C(CCC(=O)c1ccc(O)cc1)Oc1ccc(O)cc1
inactive: [1]; at 1.2 µM 3% | [1]; at 3.7 µM 0% | [1]; at 11.0 µM 2% | [1]; at 33.0 µM 1% | [1]; at 100.0 µM 4% | [2]; at 1.2 µM 1% | [2]; at 3.7 µM 1% | [2]; at 11.0 µM 1% | [2]; at 33.0 µM 4% | [2]; at 100.0 µM 6% | [3]; [15] -18% | [3]; [16] 25% | [3]; at 50.0 µM 1.35% | [4]; at 1.2 µM 1% | [4]; at 3.7 µM -3% | [4]; at 11.0 µM -4% | [4]; at 33.0 µM -4% | [4]; at 100.0 µM -4%

Cc1ccccc1C1=C(CC(=O)O)c2ccccc2CC1C (stereo unspecified)
active: [5]; at 33.0 µM 96% | [5]; at 100.0 µM 96% | [7]; at 33.0 µM 95% | [7]; at 100.0 µM 99% | [8]; at 33.0 µM 97% | [8]; at 50.0 µM 98.9% | [8]; at 100.0 µM 99% | [9]; at 33.0 µM 95% | [9]; at 50.0 µM 99.7% | [9]; at 100.0 µM 99% | [10]; at 33.0 µM 98% | [10]; at 100.0 µM 99% | [11]; at 50.0 µM 99.6% | [12]; at 33.0 µM 97% | [12]; at 100.0 µM 98% | [13]; at 50.0 µM 99.4% | [14]; at 33.0 µM 93% | [14]; at 50.0 µM 99% | [14]; at 100.0 µM 99% | [1]; at 33.0 µM 96% | [1]; at 100.0 µM 99% | [2]; at 33.0 µM 98% | [2]; at 100.0 µM 99% | [3]; at 50.0 µM 99.5% | [4]; at 33.0 µM 96% | [4]; at 100.0 µM 99%
inactive: [5]; at 1.2 µM 4% | [5]; at 3.7 µM 8% | [5]; at 11.0 µM 29% | [6]; at 1.2 µM -1% | [6]; at 3.7 µM 2% | [6]; at 11.0 µM 6% | [6]; at 33.0 µM 10% | [6]; at 100.0 µM 49% | [7]; at 1.2 µM 9% | [7]; at 3.7 µM 11% | [7]; at 11.0 µM 22% | [8]; at 1.2 µM 6% | [8]; at 3.7 µM 10% | [8]; [15] 6% | [8]; at 11.0 µM 45% | [8]; [16] 10% | [9]; at 1.2 µM 9% | [9]; at 3.7 µM 20% | [9]; [15] 10% | [9]; at 11.0 µM 49% | [9]; [16] 6% | [10]; at 1.2 µM 6% | [10]; at 3.7 µM 11% | [10]; at 11.0 µM 29% | [11]; [15] 2% | [11]; [16] 20% | [12]; at 1.2 µM 10% | [12]; at 3.7 µM 15% | [12]; at 11.0 µM 57% | [13]; [15] -13% | [13]; [16] 28% | [14]; at 1.2 µM 11% | [14]; at 3.7 µM 9% | [14]; [15] -4% | [14]; at 11.0 µM 26% | [14]; [16] 1% | [1]; at 1.2 µM 6% | [1]; at 3.7 µM 12% | [1]; at 11.0 µM 32% | [2]; at 1.2 µM 5% | [2]; at 3.7 µM 10% | [2]; at 11.0 µM 40% | [3]; [15] 14% | [3]; [16] 50% | [4]; at 1.2 µM 4% | [4]; at 3.7 µM 10% | [4]; at 11.0 µM 38%
